From PubChem BioAssay
Calls of active or inactive are those of the source.

Assay: CREB reporter modulators without forskolin, primary screen, cell-based, PC12, CRE-LacZ reporter, unstimulated (AID 1145)
Conditions: no forskolin, luminescence, 4.5 h, higher = more signal, called active from +8 up or from −8 down
With `CC(C)[Si](C#C[Si](C(C)C)(C(C)C)C(C)C)(O[C@H](C)c1cn(Cc2cccc(Cl)c2)nn1)C(C)C` the z-score was -0.71 (inactive). With `CC(C)(C)OC(=O)CC[C@]1(C(=O)N2CCCCC2)N=C(c2ccc(OCCCO)cc2)O[C@H]1c1ccccc1CN=[N+]=[N-]` the z-score was 0.927 (inactive). For `CCOC(=O)C[C@H]1[C@H](OC(=O)Cc2ccc3c(c2)OCO3)[C@@H](NC(=O)c2ccccc2)c2cc(OCCCO)ccc2N1C(=O)c1ccc2ccccc2n1`, the z-score was 11 (active). In the case of `CC(C)CCC[C@@H](C)[C@H]1CC[C@@]2(C)C3=C(CC[C@]12C)[C@@]1(C)CC[C@H](OC(=O)c2ccc(N)cc2)C(C)(C)C1CC3` (stereo partly drawn), the z-score is reported as 1.39 (inactive). With `C=CCC(OC(C)=O)[C@@H]1[C@@H](N(Cc2cccc3ccccc23)C(=O)c2ccc(C)cc2)c2cc(OCCCO)ccc2N1C(=O)c1ccc2ccccc2c1` (stereo partly drawn) the z-score was 1.22 (inactive). With `COC(=O)C(CC#Cc1ccc2c(c1)[C@]1(C(=O)N2)[C@H](c2ccccc2OCCO)N2[C@H](c3ccccc3)[C@H](c3ccccc3)OC(=O)[C@H]2[C@@H]1C(=O)Nc1nc2ccccc2s1)C(=O)OC` the z-score was 1.21 (inactive). For `C=CCOC(=O)[C@@H]1[C@H]2C(=O)O[C@H](c3ccccc3)[C@H](c3ccccc3)N2[C@H](c2ccc(OCCOC(=O)[C@@H]3C[C@@H]4C(=O)N5CCC[C@H]5C(=O)N4[C@@H]3c3cccc(OCCO)c3)cc2)[C@@]12C(=O)Nc1ccc(I)cc12`, the z-score was -1.2 (inactive). In the case of `COc1ccc(C(=O)Nc2ccc(CN3C(=O)[C@]4(O[C@H](CCn5cc([C@H](O)c6ccccc6)nn5)[C@@H]([Si](C)(C)c5ccc(OC)cc5)[C@@H]4C)c4ccccc43)cc2)cc1`, the z-score is reported as -0.375 (inactive).
